Compounds without any hit were thinned out: in the full panel of roughly 83,000, 20% have a hit.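 For each line, cells grew in 96-well plates with the test compound present at a single concentration for 48 hours.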 Values without a mark were called inactive. The source made the active and inactive calls. Rule for the calls: active = growth percent below 10; inactive = the rest.

Growth data for 28 compounds are collected here from PubChem BioAssay (NCI).

For this experiment, the system named is SK-MEL-28 melanoma. As to the kind of experiment: NCI-60 one-dose screen, 48 h (100 = growth as untreated, 0 = no growth, -100 = all killed). Particulars: 10 µM unless noted.
With `NC(=NCCCOc1ccc(F)cc1)Nc1ccc(Cl)cc1`, the growth is 88.3%.

On to `CCCOC(=O)N[C@H]1CCc2c(Cl)c(OC)c(OC)c(OC)c2-c2ccc(SC)c(=O)cc21`, for which the growth was 68.8%.

Turning to `N#Cc1c(NC(=O)NCc2ccccc2)sc2c1CCCC2`, the growth was 64.9%. To `NCCCCCCNc1cc(-c2cccc(OC(F)(F)F)c2)nc2ccc(N3CCCC3)cc12` belongs -83.4% (active). The same measure for `C[C@H]1[C@H](C)CC[C@]2(C(=O)NCC#CCN3CCN(C)CC3)CC[C@]3(C)C(=CC[C@@H]4[C@@]5(C)Cc6c([nH]c7ccccc67)C(C)(C)[C@@H]5CC[C@]43C)[C@H]12`: 82.3%. To `N#Cc1c(NCc2ccccc2I)sc2c1CCCCC2` belongs 110%.

With `CN1C(=O)NC(c2ccc3c(c2)OCO3)C=C1c1ccccc1` (stereo not drawn), the growth is 106%.

`COc1cc(/C=C\C(=O)O)ccc1OCc1ccccc1`: the growth is 110%. To `CCN(CC)c1ccc(/C=N/NC(=O)CSc2nc3ccccc3c(=O)n2Cc2ccc(S(N)(=O)=O)cc2)c(O)c1` belongs 33.1%; to `Cc1ccc(S(=O)(=O)NNC(=O)/C(=C\c2ccc(Cl)cc2)c2nc3ccccc3s2)cc1`, 101%. With `CCOC(=O)[C@@H]1CCCN(S(=O)(=O)c2ccc(S(=O)(=O)N(CC)CC)c(F)c2)C1`, the growth is 93.4%. For `Cc1ccc(CNc2c3ccccc3nc3cc(NC(=O)CCN4CCCC4)ccc23)cc1`, the growth is 53.6%. To `COc1ccc(CC(C)=C(c2ccc(OCCN3CCCCCC3)cc2)c2ccc(OCCN3CCCCCC3)cc2)cc1` belongs -99.1% (active); to `CCCCNC(=O)Oc1ccc(/C(=C(\C)c2ccccc2)c2ccc(OCCN3CCCCC3)cc2)cc1`, 46.7%. For the compound `Cn1c2ccccc2c2c3c(c4c5ccccc5n(C)c4c21)C(=O)OC3`, the growth was 120%. The same measure for `CNC(=O)c1cc(Cn2nc(C)c(NC(=O)Nc3ccc(Cl)c(C(F)(F)F)c3)c2C)ccn1`: 107%; for `O=C(Nc1ccc(NC(=O)c2cc(=O)[nH]c3ccccc23)cc1)Nc1cccc(Cl)c1`: 109%; for `COc1ccc(C(=O)CSc2nc(-c3cc(OC)ccc3OC)cc(-c3ccc(Cl)cc3)c2C#N)cc1`: 32.1%.

With `Cc1cc(C)c(S(=O)(=O)Oc2ccccc2[N+](=O)[O-])c(C)c1`, the growth is 50.6%. For `O=C(CCN1CCCC1)Nc1ccc2c(NCc3ccccc3)c3ccccc3nc2c1`, the growth was 32.1%. To `CCN(CC)c1ccc(/C=N/NC(=O)CSc2nc3ccccc3c(=O)n2CCc2ccc(S(N)(=O)=O)cc2)c(O)c1` belongs 47.9%; to `O=C(CSc1nc2sc3c(c2c(=O)n1-c1ccc(Cl)cc1)CCCC3)Nc1nc(-c2cccc(Br)c2)cs1`, 84.4%. The same measure for `COc1ccc(C(C)=O)c(OC)c1`: 109%; for `COc1cccc(-c2nc3occn3c2-c2ccnc(NCCCNS(=O)(=O)c3ccc(C(F)(F)F)cc3)n2)c1`: 97.5%; for `C=C1C(=O)O[C@H]2[C@H]1CC/C(C(=O)NCCCCCNC(=O)/C1=C/CC[C@@]3(C)O[C@H]3[C@H]3OC(=O)C(=C)[C@@H]3CC1)=C\CC[C@@]1(C)O[C@@H]21`: 101%.

In the case of `C=C1C(=O)O[C@H]2[C@H]1CC/C(COC(=O)NCc1c[nH]c3ccc(F)cc13)=C\CC[C@@]1(C)O[C@@H]21`, the growth is -62.5% (active). To `Cc1cc2nc3c4cccc(O)c4n(CCN(C)C)c3nc2cc1C` belongs 75.6%; to `O=C(Cc1ccccc1)NNc1nc(Cl)nc(N2CCN(C(c3ccccc3)c3ccccc3)CC2)n1`, 101%.
